What all share (experiment): DAPPL (digital affinity profiling via proximity ligation, sequencing); 10 mM Tris-HCl pH 7.5, 50 mM NaCl, 1 mM DTT, 4% glycerol, room temperature, 30 min; GST-TFs on glutathione beads, 16-mer random dsDNA library, 0.1% formaldehyde crosslink after washing; high values mean tight binding
In one assay the target is T1, FEV (Homo sapiens, UniProt Q99581 1-238).
T1 sequence: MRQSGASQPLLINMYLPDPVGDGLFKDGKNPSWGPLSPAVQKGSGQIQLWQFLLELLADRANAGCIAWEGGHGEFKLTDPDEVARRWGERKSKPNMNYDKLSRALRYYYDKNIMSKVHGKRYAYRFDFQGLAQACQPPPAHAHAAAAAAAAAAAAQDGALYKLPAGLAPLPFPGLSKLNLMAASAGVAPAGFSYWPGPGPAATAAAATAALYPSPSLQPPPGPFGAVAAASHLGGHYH
To be noted: protein: recombinant; tags: N-terminal GST; dsDNA, one strand shown. In a few lines:
(§1)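 GST fusions of human transcription factors were expressed in yeast and captured with glutathione beads. Once given DNA barcodes and pooled alongside a tag-only sample, they were incubated for 30 min at room temperature with 200 nmole of a random double-stranded 16-mer DNA library in Tris/NaCl/DTT/glycerol buffer, then washed, crosslinked (0.1% formaldehyde), proximity-ligated, PCR-amplified and sequenced on an Illumina NextSeq500. The binding signal of each hexamer is its read frequency for a factor divided by its frequency for the tag-only sample.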

A further assay deals with ETV5 (Homo sapiens, UniProt P41161 1-510). The note with it: protein: recombinant; tags: N-terminal GST; dsDNA, one strand shown. The procedure, abridged: as §1
Sequence of ETV5 (P41161 whole entry): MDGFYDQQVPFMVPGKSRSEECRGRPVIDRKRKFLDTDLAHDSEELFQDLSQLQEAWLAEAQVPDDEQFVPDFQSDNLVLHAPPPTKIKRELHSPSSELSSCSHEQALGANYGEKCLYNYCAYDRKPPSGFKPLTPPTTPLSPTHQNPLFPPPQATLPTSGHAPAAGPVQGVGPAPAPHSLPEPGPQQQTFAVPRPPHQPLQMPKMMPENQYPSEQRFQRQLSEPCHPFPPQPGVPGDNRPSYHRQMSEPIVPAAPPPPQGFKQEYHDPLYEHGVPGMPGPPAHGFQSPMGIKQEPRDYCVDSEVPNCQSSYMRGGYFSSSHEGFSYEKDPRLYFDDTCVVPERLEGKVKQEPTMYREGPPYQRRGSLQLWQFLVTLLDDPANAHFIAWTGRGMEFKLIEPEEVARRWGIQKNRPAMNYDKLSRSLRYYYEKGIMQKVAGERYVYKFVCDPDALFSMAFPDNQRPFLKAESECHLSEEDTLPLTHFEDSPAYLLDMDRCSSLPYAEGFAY
The target in a further assay is HSF1 (Homo sapiens, UniProt Q00613 1-529). To be noted: protein: recombinant; tags: N-terminal GST; chain copies: 3; dsDNA, one strand shown. The procedure, abridged: as §1
Sequence of HSF1 (Q00613 whole entry): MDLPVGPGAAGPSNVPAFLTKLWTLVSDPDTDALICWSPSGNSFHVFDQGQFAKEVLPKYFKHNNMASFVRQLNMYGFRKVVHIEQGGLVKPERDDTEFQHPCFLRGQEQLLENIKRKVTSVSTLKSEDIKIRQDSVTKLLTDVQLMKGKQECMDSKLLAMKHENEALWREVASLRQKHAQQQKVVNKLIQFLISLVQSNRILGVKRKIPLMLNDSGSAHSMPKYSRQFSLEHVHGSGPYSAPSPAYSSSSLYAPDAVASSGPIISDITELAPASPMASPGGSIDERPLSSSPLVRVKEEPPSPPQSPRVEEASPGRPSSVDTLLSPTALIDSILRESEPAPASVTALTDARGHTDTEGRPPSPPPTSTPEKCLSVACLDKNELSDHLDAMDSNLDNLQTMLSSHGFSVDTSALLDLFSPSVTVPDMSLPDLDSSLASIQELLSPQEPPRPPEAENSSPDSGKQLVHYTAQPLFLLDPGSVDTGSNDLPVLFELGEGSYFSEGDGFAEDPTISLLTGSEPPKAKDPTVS
Another assay deals with T2, SPIC (Homo sapiens, UniProt Q8N5J4 1-248).
T2 sequence: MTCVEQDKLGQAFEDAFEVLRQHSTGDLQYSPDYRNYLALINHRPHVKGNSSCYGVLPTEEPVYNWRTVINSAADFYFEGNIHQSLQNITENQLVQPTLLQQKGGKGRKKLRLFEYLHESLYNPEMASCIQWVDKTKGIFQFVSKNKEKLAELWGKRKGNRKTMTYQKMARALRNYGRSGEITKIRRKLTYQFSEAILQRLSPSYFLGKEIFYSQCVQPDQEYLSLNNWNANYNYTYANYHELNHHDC
The note with it: protein: recombinant; tags: N-terminal GST; dsDNA, one strand shown. The procedure, abridged:
as §1

The next assay has as its target ELF4 (Homo sapiens, UniProt Q99607 1-663). The note with it: protein: recombinant; tags: N-terminal GST; dsDNA, one strand shown. In a few lines:
as §1

A further assay addresses T3, ELK4 (Homo sapiens, UniProt P28324-2 1-405).
T3 sequence: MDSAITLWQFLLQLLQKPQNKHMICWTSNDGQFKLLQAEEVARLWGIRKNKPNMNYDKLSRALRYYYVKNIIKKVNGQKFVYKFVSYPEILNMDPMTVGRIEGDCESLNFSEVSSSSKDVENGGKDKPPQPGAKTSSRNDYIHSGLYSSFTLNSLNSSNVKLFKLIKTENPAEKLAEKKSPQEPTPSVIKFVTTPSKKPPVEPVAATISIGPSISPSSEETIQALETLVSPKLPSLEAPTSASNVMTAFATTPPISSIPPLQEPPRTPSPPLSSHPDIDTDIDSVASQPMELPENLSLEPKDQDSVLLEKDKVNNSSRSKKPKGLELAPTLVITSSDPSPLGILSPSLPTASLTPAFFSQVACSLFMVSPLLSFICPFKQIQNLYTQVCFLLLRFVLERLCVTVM
To be noted: protein: recombinant; tags: N-terminal GST; dsDNA, one strand shown. In a few lines:
as §1

The target of the next assay is T4, ETV2 (Homo sapiens, UniProt O00321 1-342).
T4 sequence: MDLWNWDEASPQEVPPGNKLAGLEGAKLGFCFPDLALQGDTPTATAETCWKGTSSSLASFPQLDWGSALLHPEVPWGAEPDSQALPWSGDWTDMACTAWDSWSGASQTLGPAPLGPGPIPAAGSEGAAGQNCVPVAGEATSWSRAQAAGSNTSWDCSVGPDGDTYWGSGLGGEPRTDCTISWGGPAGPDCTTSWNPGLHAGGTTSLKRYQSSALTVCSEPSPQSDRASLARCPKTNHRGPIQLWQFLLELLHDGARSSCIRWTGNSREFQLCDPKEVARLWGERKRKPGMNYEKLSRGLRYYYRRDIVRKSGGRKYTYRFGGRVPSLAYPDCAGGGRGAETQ
To be noted: protein: recombinant; tags: N-terminal GST; dsDNA, one strand shown. The procedure, abridged:
as §1

A further assay concerns the target T5, ELF3 (Homo sapiens, UniProt P78545 1-371).
T5 sequence: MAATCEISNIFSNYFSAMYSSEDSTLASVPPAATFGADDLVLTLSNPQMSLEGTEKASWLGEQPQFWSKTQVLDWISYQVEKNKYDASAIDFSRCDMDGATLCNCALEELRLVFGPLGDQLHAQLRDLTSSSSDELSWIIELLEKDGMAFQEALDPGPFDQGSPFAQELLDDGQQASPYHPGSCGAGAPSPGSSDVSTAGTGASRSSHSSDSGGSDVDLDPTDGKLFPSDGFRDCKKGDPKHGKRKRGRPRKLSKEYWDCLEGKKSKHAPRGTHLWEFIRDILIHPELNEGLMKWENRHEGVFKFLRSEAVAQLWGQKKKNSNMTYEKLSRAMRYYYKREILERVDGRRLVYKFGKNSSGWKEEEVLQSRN
To be noted: protein: recombinant; tags: N-terminal GST; dsDNA, one strand shown. The procedure, abridged: as §1

The next assay concerns the target CRX (Homo sapiens, UniProt O43186 1-299). The note with it: protein: recombinant; tags: N-terminal GST; dsDNA, one strand shown. In a few lines: as §1
Another assay concerns the target ETV1 (Homo sapiens, UniProt P50549 1-477). The note with it: protein: recombinant; tags: N-terminal GST; dsDNA, one strand shown. In a few lines: as §1

Sequence of ELF4 (Q99607 whole entry): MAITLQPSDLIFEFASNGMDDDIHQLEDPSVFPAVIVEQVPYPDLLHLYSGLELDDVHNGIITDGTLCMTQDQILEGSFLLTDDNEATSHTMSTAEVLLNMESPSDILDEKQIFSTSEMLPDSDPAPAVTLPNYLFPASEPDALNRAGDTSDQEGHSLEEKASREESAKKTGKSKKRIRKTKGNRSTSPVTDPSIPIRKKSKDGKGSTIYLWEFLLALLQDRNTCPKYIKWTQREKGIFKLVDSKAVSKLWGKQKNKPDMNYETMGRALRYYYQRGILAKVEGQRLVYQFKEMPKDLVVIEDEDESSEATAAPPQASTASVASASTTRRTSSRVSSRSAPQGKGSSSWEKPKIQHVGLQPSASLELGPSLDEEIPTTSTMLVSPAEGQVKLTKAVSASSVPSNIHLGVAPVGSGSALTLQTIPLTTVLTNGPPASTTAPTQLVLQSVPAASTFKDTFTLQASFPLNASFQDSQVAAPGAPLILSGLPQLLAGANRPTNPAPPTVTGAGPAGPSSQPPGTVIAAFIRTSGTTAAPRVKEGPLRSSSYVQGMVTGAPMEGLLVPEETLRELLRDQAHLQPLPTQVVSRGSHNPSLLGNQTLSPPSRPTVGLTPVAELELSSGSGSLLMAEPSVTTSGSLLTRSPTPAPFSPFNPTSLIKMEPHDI
Sequence of ETV1 (P50549 whole entry): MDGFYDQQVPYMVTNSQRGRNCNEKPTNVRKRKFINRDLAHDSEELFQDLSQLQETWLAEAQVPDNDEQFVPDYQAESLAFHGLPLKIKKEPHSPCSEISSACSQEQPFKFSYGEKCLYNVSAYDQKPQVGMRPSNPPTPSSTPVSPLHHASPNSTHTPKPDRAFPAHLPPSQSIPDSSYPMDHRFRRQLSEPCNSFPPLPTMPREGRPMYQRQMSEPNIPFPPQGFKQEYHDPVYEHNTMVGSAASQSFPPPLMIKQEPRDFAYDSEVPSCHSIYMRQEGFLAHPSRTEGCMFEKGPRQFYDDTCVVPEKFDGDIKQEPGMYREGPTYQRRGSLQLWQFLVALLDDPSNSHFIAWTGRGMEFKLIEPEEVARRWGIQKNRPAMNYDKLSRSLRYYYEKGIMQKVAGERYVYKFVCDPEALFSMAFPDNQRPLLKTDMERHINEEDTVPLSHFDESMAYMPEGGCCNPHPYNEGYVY
Sequence of CRX (O43186 whole entry): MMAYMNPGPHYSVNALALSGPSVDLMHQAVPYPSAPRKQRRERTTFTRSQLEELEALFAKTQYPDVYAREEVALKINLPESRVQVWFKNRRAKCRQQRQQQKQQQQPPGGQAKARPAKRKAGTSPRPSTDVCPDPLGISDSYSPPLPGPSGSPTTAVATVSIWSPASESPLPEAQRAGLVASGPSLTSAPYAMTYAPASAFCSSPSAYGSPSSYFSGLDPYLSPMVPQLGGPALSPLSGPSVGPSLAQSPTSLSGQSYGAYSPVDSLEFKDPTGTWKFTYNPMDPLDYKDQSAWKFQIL

With GAACCT, the binding signal is 1.03 fold enrichment (6-mer frequency, TF over GST control) with FEV; 1.1 fold enrichment (6-mer frequency, TF over GST control) with ETV5; 1.45 fold enrichment (6-mer frequency, TF over GST control) with HSF1; 1.09 fold enrichment (6-mer frequency, TF over GST control) with SPIC; 1.17 fold enrichment (6-mer frequency, TF over GST control) in the assay with ELF4; 1.07 fold enrichment (6-mer frequency, TF over GST control) with ELK4. Further, the binding signal with ETV2 was 1.25 fold enrichment (6-mer frequency, TF over GST control); with ELF3, 1.15 fold enrichment (6-mer frequency, TF over GST control); with CRX, 1.06 fold enrichment (6-mer frequency, TF over GST control); with ETV1, 1.05 fold enrichment (6-mer frequency, TF over GST control).

As to TTTAGC, the binding signal was 1.11 fold enrichment (6-mer frequency, TF over GST control) with FEV; 1.03 fold enrichment (6-mer frequency, TF over GST control) in the assay with ETV5; 1.25 fold enrichment (6-mer frequency, TF over GST control) in the assay with HSF1; 1.07 fold enrichment (6-mer frequency, TF over GST control) with SPIC; 1.2 fold enrichment (6-mer frequency, TF over GST control) with ELF4; 1.13 fold enrichment (6-mer frequency, TF over GST control) in the assay with ELK4. The binding signal with ETV2 was 1.13 fold enrichment (6-mer frequency, TF over GST control); in the assay with ELF3, 1.08 fold enrichment (6-mer frequency, TF over GST control); in the assay with CRX, 1.64 fold enrichment (6-mer frequency, TF over GST control); with ETV1, 1.18 fold enrichment (6-mer frequency, TF over GST control).

For the sequence TCGTTT, the binding signal with FEV was 1.14 fold enrichment (6-mer frequency, TF over GST control); in the assay with ETV5, 1.09 fold enrichment (6-mer frequency, TF over GST control); in the assay with HSF1 it was 1.02 fold enrichment (6-mer frequency, TF over GST control); in the assay with SPIC it was 1.15 fold enrichment (6-mer frequency, TF over GST control); in the assay with ELF4 it was 1.17 fold enrichment (6-mer frequency, TF over GST control); with ELK4, 1.24 fold enrichment (6-mer frequency, TF over GST control). Further, the binding signal was 1.3 fold enrichment (6-mer frequency, TF over GST control) in the assay with ETV2; 1.27 fold enrichment (6-mer frequency, TF over GST control) with ELF3; 1.08 fold enrichment (6-mer frequency, TF over GST control) with CRX; 1.18 fold enrichment (6-mer frequency, TF over GST control) in the assay with ETV1.

Take AACGAT: the binding signal with FEV was 1.15 fold enrichment (6-mer frequency, TF over GST control); with ETV5 it was 1.22 fold enrichment (6-mer frequency, TF over GST control); with HSF1 it was 1.32 fold enrichment (6-mer frequency, TF over GST control); with SPIC it was 1.19 fold enrichment (6-mer frequency, TF over GST control); in the assay with ELF4, 1.17 fold enrichment (6-mer frequency, TF over GST control); with ELK4, 1.15 fold enrichment (6-mer frequency, TF over GST control). The binding signal in the assay with ETV2 is 1.35 fold enrichment (6-mer frequency, TF over GST control); with ELF3, 1.08 fold enrichment (6-mer frequency, TF over GST control); with CRX it was 1.38 fold enrichment (6-mer frequency, TF over GST control); with ETV1, 1.19 fold enrichment (6-mer frequency, TF over GST control).

Regarding CCCCCT, the binding signal with FEV is 1.18 fold enrichment (6-mer frequency, TF over GST control); with ETV5, 1.29 fold enrichment (6-mer frequency, TF over GST control); with HSF1, 1.02 fold enrichment (6-mer frequency, TF over GST control); in the assay with SPIC it was 1.31 fold enrichment (6-mer frequency, TF over GST control); with ELF4, 1.35 fold enrichment (6-mer frequency, TF over GST control); in the assay with ELK4, 1.58 fold enrichment (6-mer frequency, TF over GST control). Besides, the binding signal with ETV2 was 1.17 fold enrichment (6-mer frequency, TF over GST control); with ELF3 it was 1.39 fold enrichment (6-mer frequency, TF over GST control); with CRX, 1.07 fold enrichment (6-mer frequency, TF over GST control); with ETV1 it was 1.2 fold enrichment (6-mer frequency, TF over GST control).

In the case of TATTTA, the binding signal with FEV was 1.4 fold enrichment (6-mer frequency, TF over GST control); in the assay with ETV5 it was 1.47 fold enrichment (6-mer frequency, TF over GST control); with HSF1 it was 1.75 fold enrichment (6-mer frequency, TF over GST control); in the assay with SPIC, 1.69 fold enrichment (6-mer frequency, TF over GST control); with ELF4 it was 1.45 fold enrichment (6-mer frequency, TF over GST control); with ELK4, 1.66 fold enrichment (6-mer frequency, TF over GST control). Also, the binding signal with ETV2 is 1.43 fold enrichment (6-mer frequency, TF over GST control); in the assay with ELF3, 1.57 fold enrichment (6-mer frequency, TF over GST control); in the assay with CRX, 2.47 fold enrichment (6-mer frequency, TF over GST control); with ETV1, 1.51 fold enrichment (6-mer frequency, TF over GST control).

TCAAAC: the binding signal is 1.21 fold enrichment (6-mer frequency, TF over GST control) with FEV; 1.17 fold enrichment (6-mer frequency, TF over GST control) with ETV5; 1.03 fold enrichment (6-mer frequency, TF over GST control) with HSF1; 1.19 fold enrichment (6-mer frequency, TF over GST control) with SPIC; 1.21 fold enrichment (6-mer frequency, TF over GST control) with ELF4; 1.28 fold enrichment (6-mer frequency, TF over GST control) in the assay with ELK4. Also, the binding signal with ETV2 was 1.3 fold enrichment (6-mer frequency, TF over GST control); with ELF3 it was 1.24 fold enrichment (6-mer frequency, TF over GST control); with CRX it was 1.14 fold enrichment (6-mer frequency, TF over GST control); with ETV1, 1.29 fold enrichment (6-mer frequency, TF over GST control).

For CTTATA, the binding signal in the assay with FEV was 1.31 fold enrichment (6-mer frequency, TF over GST control); with ETV5, 1.29 fold enrichment (6-mer frequency, TF over GST control); with HSF1, 1.65 fold enrichment (6-mer frequency, TF over GST control); in the assay with SPIC, 1.34 fold enrichment (6-mer frequency, TF over GST control); with ELF4 it was 1.32 fold enrichment (6-mer frequency, TF over GST control); with ELK4, 1.38 fold enrichment (6-mer frequency, TF over GST control). The binding signal with ETV2 is 1.15 fold enrichment (6-mer frequency, TF over GST control); with ELF3, 1.37 fold enrichment (6-mer frequency, TF over GST control); with CRX it was 2.27 fold enrichment (6-mer frequency, TF over GST control); with ETV1, 1.49 fold enrichment (6-mer frequency, TF over GST control).

Values taken from publication PMC7862700, “An all-to-all approach to the identification of sequence-specific readers for epigenetic DNA modifications on cytosine”.
